From PubChem
Only some compounds are listed: those with a hit (about 1.4% of all), similar ones and a draw of the others.
A3G deaminase – APOBEC3G (human) deaminase inhibition; inhibition, % at 20 µM; Q9HC16; AID 493012; recombinant A3G, ssDNA deamination FAM/TAMRA fluorescence; actives 0.28% (n = 330,000);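 active = inhibition of at least 40% at 20 µM, with no more than 30% in the related APOBEC3A deaminase screen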;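 also: plate controls were DMSO wells with A3G for no effect and wells lacking A3G enzyme for full effect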
Target sequence (Q9HC16 whole entry, looked up): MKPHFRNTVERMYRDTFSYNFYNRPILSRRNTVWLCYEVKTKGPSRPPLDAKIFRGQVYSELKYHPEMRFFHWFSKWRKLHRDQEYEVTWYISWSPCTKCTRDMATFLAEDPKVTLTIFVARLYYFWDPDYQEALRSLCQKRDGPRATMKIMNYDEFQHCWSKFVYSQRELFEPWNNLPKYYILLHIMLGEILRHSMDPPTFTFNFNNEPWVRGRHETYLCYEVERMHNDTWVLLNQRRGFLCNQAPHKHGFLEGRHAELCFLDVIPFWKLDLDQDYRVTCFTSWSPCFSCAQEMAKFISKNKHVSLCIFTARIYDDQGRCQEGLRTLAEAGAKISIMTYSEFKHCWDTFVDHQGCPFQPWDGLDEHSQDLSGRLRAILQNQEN
GRK2 inh – human GRK2 inhibition via aptamer displacement; inhibition of aptamer binding, % at 10 µM; actives 0.59% (n = 330,000); bead flow cytometry, FAM-aptamer displacement from GRK2;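 active = inhibition of aptamer binding above 40%, roughly 3 SD of noise, on plates passing a quality check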;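 also: median bead fluorescence of bound FAM aptamer so fluorescent compounds give negative values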
A3A deaminase – human APOBEC3A DNA deaminase inhibition; P31941; recombinant A3A, FAM/TAMRA ssDNA deamination fluorescence; inhibition, % at 20 µM; actives 0.41% (n = 330,000); AID 493011;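 active = at least 40% inhibition at 20 µM here, with at most 30% in a related deaminase screen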;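 also: plate controls were A3A with DMSO for no effect and wells lacking A3A enzyme for full effect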
Target sequence (P31941 whole entry, looked up): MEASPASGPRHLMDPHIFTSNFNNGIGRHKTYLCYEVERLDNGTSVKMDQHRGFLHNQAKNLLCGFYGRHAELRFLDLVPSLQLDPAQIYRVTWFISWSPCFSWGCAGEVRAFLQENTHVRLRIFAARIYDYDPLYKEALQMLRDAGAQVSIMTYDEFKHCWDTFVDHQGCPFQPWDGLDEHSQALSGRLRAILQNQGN
VLA-4 inh – inhibition in a human VLA-4 binding assay; P13612; VLA-4 expressing cells, ligand binding flow cytometry; inhibition, % (about 7 µM as worked out from the volumes in the protocol); actives 0.2% (n = 330,000); AID 2557; in the data active = inhibition above about 50%
VLA-4 mod pick – human VLA-4 allosteric modulation in cherry picked compounds. shares compounds with VLA-4 inh. AID 2813. U937 cells, HUTS-21 LIBS mAb binding, flow cytometry; LDV ligand present at threefold Kd. actives 2% (n = 1,300). inhibition, % at 6.7 µM; in the data active = inhibition above about 40%;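 also: 0% = ligand without compound and 100% = no ligand background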
An asterisk follows results filed as active; · = no result given; ! = a repeat was not active.

SMILES | A3G deaminase | GRK2 inh | A3A deaminase | VLA-4 inh | VLA-4 mod pick
COc1ccc(CCNC(=O)c2ccc3nc(N4CCCCC4)sc3c2)cc1OC | -7 | 3 | -3 | -4 | 2
COc1cccc(-c2sc3ccc(OC)cc3c2-c2ccc(OCCN3CCOCC3)cc2)c1 | 13 | 0 | 0 | 19 | 7
Nc1nnnn1/N=C/c1ccccc1OCc1ccc(Cl)cc1Cl | 0 | 0 | 3 | -11 | ·
COc1cccc(NC(=O)COC(=O)c2ccc(F)cc2F)c1 | -11 | 2 | -7 | 2 | ·
Cc1ccc(/C=N/NC(=O)CNC(=O)c2ccc(C)c([N+](=O)[O-])c2)o1 | -5 | 0 | -3 | 0 | ·
COc1ccc(-c2n[nH]c(=S)n2Cc2ccco2)cc1 | 36 | 0 | -3 | 9 | ·
Cc1nc2ccc(NC(=O)c3ccc(Cl)nc3)cc2s1 | 0 | 0 | 3 | 12 | ·
CNC(=O)[C@H](C)[C@@H]1C[C@@]1(C)[C@@H](NC(=O)OCc1ccccc1)c1ccccc1 | 8 | 0 | 2 | -23 | ·
CCCCNC(=O)C(Cc1ccccc1)NS(=O)(=O)c1ccc2c(c1)c(=O)n(C)c(=O)n2C (stereo not drawn) | -5 | 11 | -4 | 50* | -5
CCC(C(=O)O)N1C(=O)/C(=C/c2cccn2C)SC1=S (stereo not drawn) | · | 9 | · | -1 | ·
COC(=O)c1sc2nc(N3CCCCC3)c3c(c2c1N)CCCC3 | 0 | 5 | 11 | 90* | 0
Cc1cc(C(=O)OCC(=O)N(C)c2ccccc2)c2ccccc2n1 | -3 | 4 | -1 | -14 | ·
CC(=O)NCCn1c(SCC(=O)NC2CCCCC2)nc2ccccc2c1=O | -9 | 1 | 0 | 14 | ·
COc1ccccc1CN1CC(C(=O)NCCC2=CCCCC2)CCC1=O (stereo not drawn) | -6 | 0 | -4 | -124 | ·
Cc1cc(OC(=O)c2cc(F)c(F)cc2Cl)nc(C)n1 | -11 | 2 | -3 | 63* | 14
Cc1ccc(N(CC2=NCCN2)c2cccc(O)c2)cc1 | 3 | 2 | 1 | 55*! | 6
C=CCn1c(SCC(=O)Nc2ccccc2F)nnc1C(C)NC(=O)c1ccccc1F (stereo not drawn) | -5 | 0 | -2 | 3 | ·
Cc1ccc(/C=C/C(=O)NCCCn2ccnc2)cc1 | -6 | 0 | -1 | 0 | ·
O=C(COc1ccccc1)Nc1nc2cc3c(cc2s1)OCO3 | -3 | 4 | -5 | -20 | ·
CCN(CC(=O)NCc1ccc(Cl)cc1)S(=O)(=O)c1ccc(F)cc1 | -3 | 14 | 7 | -4 | 12
C=CCn1c(SCC(=O)Nc2nc(C)cs2)nnc1C(C)NC(=O)c1ccccc1Cl (stereo not drawn) | -6 | 0 | -2 | 54* | 2
CCN(CC(=O)Nc1cc(Cl)ccc1C)C(=O)c1ccc2c(c1)NC(=O)C(C)S2 (stereo not drawn) | -10 | 2 | 1 | 23 | ·
O=C(Nc1ccc2c(c1)C(=O)N(c1ccccc1)C2=O)c1cccs1 | 7 | 0 | 0 | 50* | 0
CN(C(=O)Cn1c(=O)oc2ccccc21)C1CCCCC1 | 0 | 4 | -1 | -1 | 9
CN(CC(=O)Nc1cccc(F)c1)C(=O)Cn1c(=O)oc2ccccc21 | -3 | 0 | 0 | 14 | 11
SMILES | A3G deaminase | GRK2 inh | A3A deaminase | VLA-4 inh | VLA-4 mod pick
CCOC(=O)CSc1nc(C)[nH]c1[N+](=O)[O-] | 0 | 0 | 2 | 41 | 0
O=C(CCN1C(=O)CSc2ccccc21)Nc1ccc(C(F)(F)F)cc1 | -8 | 3 | 21 | 7 | ·
O=C(CN1CCCc2ccccc21)NC(=O)NCc1ccccc1 | -4 | 1 | -1 | -4 | ·
CC(=O)c1ccc(NS(=O)(=O)c2c(C)cc(C)cc2C)cc1 | 4 | 0 | 2 | 0 | ·
COCCN(C(=O)COC(=O)CC1CCCCC1)c1c(N)n(Cc2ccccc2)c(=O)[nH]c1=O | -8 | 0 | -5 | 11 | ·
COc1ccc(CNC(=O)CN(C)S(=O)(=O)c2ccccc2)cc1 | 1 | 6 | -1 | 52* | 1
O=C(CSc1nnc(-c2ccccc2Cl)o1)Oc1ccc(Br)cc1 | -2 | 1 | -1 | 91* | 9
COc1ccc(C2CC(=O)N3CN(Cc4ccco4)CSC3=C2C#N)cc1 (stereo not drawn) | -3 | 0 | -1 | 1 | ·
COc1cccc(/C(O)=C2/C(=O)C(=O)N(Cc3cccnc3)C2c2ccco2)c1 (stereo not drawn) | 3 | 8 | 9 | 2 | ·
O=C(CCSc1nnc2ccccn12)Nc1ccc(F)cc1 | 3 | 0 | 5 | 13 | ·
CSc1ccccc1NC(=O)c1noc2c1CCC2 | 16 | 10 | 37 | 5 | ·
Cc1ccccc1C(=O)N1CCC(C(=O)OCc2ccccn2)CC1 | -8 | 2 | -3 | 10 | ·
CCN(CC)C(=O)COc1c(-c2ccco2)oc2ccccc2c1=O | -2 | 2 | 3 | 7 | ·
COc1cccc(CN(C(=O)Cc2c[nH]c3ccccc23)C(C(=O)NC2CCCCC2)c2ccc(C)o2)c1 (stereo not drawn) | -6 | 2 | -2 | 48 | -124
COC(=O)c1ccc(/C=N/n2c(C)nc3ccccc3c2=O)cc1 | -6 | 0 | -5 | 41 | -4
CCC(C)(C#CCN1CCCCC1)OC(C)=O (stereo not drawn) | -7 | 1 | -1 | -1 | ·
CCOc1ccc(CN2CCN(CC(O)Cn3c4ccccc4c4ccccc43)CC2)cc1 (stereo not drawn) | -5 | 2 | -3 | 51* | 10
COc1ccccc1NC(=O)C(C)OC(=O)C1CC(=O)N(c2ccc3c(c2)OCCO3)C1 (stereo not drawn) | -7 | 0 | -2 | 15 | ·
CCOc1ccc(C(C)NC(=S)NC2CCCCC2)cc1OCC (stereo not drawn) | -5 | 0 | 0 | -2 | ·
CCN(CC(=O)Nc1c(F)cccc1F)C(=O)/C=C/c1c(C)nn(-c2ccc(F)cc2)c1C | -10 | 0 | -2 | 0 | ·
O=C(O)c1nn2c(C(F)(F)F)cc(-c3cccs3)nc2c1Cl | -6 | 3 | -1 | 45 | 1
COc1cc(OC)cc(-c2sc3ccc(OC)cc3c2-c2ccc(OCCN3CCOCC3)cc2)c1 | -3 | 6 | -1 | · | 6
COC(=O)c1sc(NC(=O)C2c3ccccc3Oc3ccccc32)c(C(=O)OC)c1C | -7 | 1 | -5 | 0 | -2
CN(C)S(=O)(=O)c1cccc(COC(=O)c2ccc(Cl)cc2O)c1 | -3 | 0 | -2 | -1 | ·
COCCCNC(=O)CN(c1cc(OC)ccc1OC)S(=O)(=O)c1ccccc1 | -3 | 5 | -1 | 3 | ·
CCOc1ccc(S(=O)(=O)NCCC(=O)N(CC)CC(=O)Nc2c(F)cccc2F)cc1 | -6 | 0 | -4 | -4 | ·
